tested on: Caenorhabditis elegans L1 (N2); assay: survival and reproduction score of C. elegans L1 (0: 0-10 living worms, 1: 11-20, 2: 21-50, 3: >50, 4: overgrown) (score 0-4); higher = more worms, less nematicidal, active = 1 or less; extreme values may be limits of the assay; details: 60 µM; 6 days; temperature: 20 °C
Description: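 DODA library (846 commercial 1,3,4- and 1,2,4-oxadiazole compounds plus commercial nematicide controls) screened at a single dose of 60 µM (0.6% DMSO) in 96-well plates, two biological replicates. Read-outs: C. elegans N2 L1 survival/reproduction score at day 6, 20 °C (0: 0-10 worms, 1: 11-20, 2: 21-50, 3: >50, 4: overgrown/starved). C. elegans daf-2 dauer, D. dipsaci and M. hapla J2 mobility at day 5, 20 °C, and P. penetrans mobility at day 5, 20 °C, each relative to DMSO controls. M. hapla egg hatching at day 12, 25 °C, relative to the mean of 8 DMSO wells on the same plate.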

SMILES | survival and reproduction score
COc1ccc(Cl)cc1-c1noc(-c2ccc(Cl)cc2)n1 | 4 (inactive)
Cc1ccc(-c2nc(-c3ccccc3Cl)no2)cc1 | 4 (inactive)
Clc1ccccc1-c1noc(-c2cccnc2)n1 | 4 (inactive)
COc1cccc(-c2nc(-c3ccc(C)cc3)no2)c1 | 0 (active)
Cc1ccccc1-c1nc(-c2ccccc2Cl)no1 | 0 (active)
c1ccc(-c2nnc(SCc3cccnc3)o2)cc1 | 4 (inactive)
Cc1cccc(-c2noc(-c3cccc(Cl)c3)n2)c1 | 4 (inactive)
Cc1ccc(-c2nc(-c3ccccc3Br)no2)cc1 | 4 (inactive)
CCOC(=O)c1sc(NC(=O)CSc2nnc(-c3ccc(Cl)cc3)o2)c(C#N)c1C | 4 (inactive)
COc1nc(-c2ccc(C)cc2)ccc1-c1noc(C)n1 | 4 (inactive)
Cc1ncc2c(c1-c1noc(-c3ccccc3)n1)CCC2 | 4 (inactive)
CC(C)NC(=O)N1CC(=O)N(c2cc(Cl)cc(Cl)c2)C1=O [iprodione] | 4 (inactive)
COc1cccc(-c2nc(-c3ccc(Cl)cc3)no2)c1 | 4 (inactive)
Cc1ccc(-c2nc(-c3ccc(Br)cc3)no2)cc1 | 4 (inactive)
COc1cccc(NC(=O)CSc2nnc(-c3ccc(C)cc3)o2)c1 | 4 (inactive)
Brc1ccc(-c2nc(-c3ccc4c(c3)OCO4)no2)cc1 | 4 (inactive)
Clc1ccc(-c2nnc(SCc3ccccc3)o2)cc1 | 4 (inactive)
Clc1ccc(OCc2nc(-c3ccccc3)no2)cc1 | 4 (inactive)
COc1ccccc1-c1nc(-c2cccc(Br)c2)no1 | 4 (inactive)
CCOc1nc(-c2ccccc2)ccc1-c1noc(-c2cccc(C)c2)n1 | 4 (inactive)

SMILES | survival and reproduction score
CN(C)c1ccc(-c2nnc(SCc3ccccc3)o2)cc1 | 4 (inactive)
CC(C)(C)c1ccc(-c2nc(-c3ccncc3)no2)cc1 | 0 (active)
Cc1ccc(-c2nc(-c3cccnc3)no2)cc1Cl | 0 (active)
Cc1cc(OCc2nc(-c3ccncc3)no2)cc(C)c1Cl | 4 (inactive)
Fc1ccc(OCc2nc(-c3ccc(Br)cc3)no2)cc1 | 3 (inactive)
Cc1ccc(-c2noc(C3CCCCC3)n2)cc1 | 0 (active)
Cc1ccccc1-c1noc(COc2ccccc2)n1 | 4 (inactive)
Cc1ccccc1-c1noc(-c2ccccc2OCC(N)=O)n1 | 4 (inactive)
N#Cc1ccccc1CSc1nnc(-c2ccccc2)o1 | 4 (inactive)
O=C(CSc1nnc(-c2ccccc2)o1)Nc1cc(C(F)(F)F)ccc1Cl | 4 (inactive)
O=C(CSc1nnc(-c2ccccc2Cl)o1)NCc1ccccc1 | 4 (inactive)
Cc1ccc(C)c(OCc2nc(-c3cccnc3)no2)c1 | 4 (inactive)
COc1ccc(NC(=O)CSc2nnc(-c3ccccc3)o2)cc1 | 4 (inactive)
Cc1ccc(-c2nc(-c3ccncc3)no2)cc1Cl | 0 (active)
COc1ccc(-c2nnc(SCC(=O)OCc3ccccc3)o2)cc1 | 4 (inactive)
Cc1ccc(OCc2nc(-c3ccncc3)no2)cc1C | 4 (inactive)
O=C(c1ccccc1-c1nc(-c2ccccc2)no1)N1CCCCC1 | 4 (inactive)
COc1ccccc1-c1nc(-c2ccc(Cl)cc2)no1 | 4 (inactive)
CCc1ccc(NC(=O)CSc2nnc(-c3ccc(Cl)cc3Cl)o2)cc1 | 4 (inactive)
COc1ccc(-c2noc(-c3ccc(C)cc3Cl)n2)cc1 | 4 (inactive)

From the supplement of paper PMC11219838
